Assay results from ChEMBL document CHEMBL3433997, “St. Jude Leishmania screening dataset” (2016).

What was measured:
Assay type in all cases: functional
[1] = molecular target: Solute carrier family 2, facilitated glucose transporter member 1 (Homo sapiens) (UniProt P11166); experiment: ST_JUDE_LEISH: Cytotoxicity at 2uM final concentration against transgenic Leishmania Mexicana promastigotes LmGLUT1 that are glucose transport deficient and complemented with the human glucose transporter GLUT1. Activity is measured by DNA content using SYBR green in vitro
[2] = molecular target: Hexose transporter 1 (Plasmodium falciparum) (UniProt O97467); experiment: ST_JUDE_LEISH: Cytotoxicity at 2uM final concentration against transgenic Leishmania Mexicana promastigotes LmPfHT that are glucose transport deficient and complemented with the Plasmodium falciparum hexose transporter. Activity is measured by DNA content using SYBR green in vitro
[3] = molecular target: Glucose transporter (Leishmania mexicana) (UniProt O61059); experiment: ST_JUDE_LEISH: Cytotoxicity at 2uM final concentration against transgenic Leishmania Mexicana promastigotes LmGT2 that are glucose transport deficient and complemented with the L. Mexicana glucose transporter 2. Activity is measured by DNA content using SYBR green in vitro

Solute carrier family 2, facilitated glucose transporter member 1 (Homo sapiens), sequence (P11166 whole entry): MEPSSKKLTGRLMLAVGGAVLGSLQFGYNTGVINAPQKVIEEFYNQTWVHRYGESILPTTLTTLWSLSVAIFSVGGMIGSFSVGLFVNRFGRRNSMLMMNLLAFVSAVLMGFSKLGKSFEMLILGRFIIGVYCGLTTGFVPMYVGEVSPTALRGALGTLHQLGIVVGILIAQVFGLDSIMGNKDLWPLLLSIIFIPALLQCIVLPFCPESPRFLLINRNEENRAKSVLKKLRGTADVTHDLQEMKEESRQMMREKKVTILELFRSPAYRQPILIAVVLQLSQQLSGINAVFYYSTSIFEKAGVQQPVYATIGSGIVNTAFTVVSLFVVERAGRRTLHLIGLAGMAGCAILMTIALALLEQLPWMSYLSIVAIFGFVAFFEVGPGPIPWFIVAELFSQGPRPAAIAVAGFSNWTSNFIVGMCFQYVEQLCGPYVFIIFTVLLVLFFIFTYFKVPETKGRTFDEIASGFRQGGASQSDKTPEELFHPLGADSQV

Q: Which inhibition [1] does the source give for `CN(C)CCN(Cc1ccccc1-c1ccc(CNCCc2ccccc2)cc1)C(=O)c1ccccc1` here?
A: 3.46%

Q: And the inhibition [2]?
A: 2.83%

Q: What about the inhibition [3] of the same molecule?
A: 3.1%

Q: How did the inhibition [1] turn out when `Cc1ccc2c(OCCN3CCC(Cc4ccc5c(c4)NC(=O)CO5)CC3)cc(F)cc2n1` was run?
A: 3.49%

Q: What about the inhibition [2] of the same molecule?
A: 2.13%

Q: And the inhibition [3]?
A: 0.63%

Q: With `Cc1ccc(C(=O)Nc2ccc(F)c(F)c2F)cc1S(=O)(=O)N1CCCCC1` as the molecule, how does the inhibition [1] read?
A: 4.08%

Q: What about the inhibition [2] of the same molecule?
A: 3.47%

Q: And the inhibition [3]?
A: 0.7%

Q: Which inhibition [1] does the source give for `CC(C)(C)c1ccc(CNC(=O)c2cc(CNC3CCNCC3)ccc2O)cc1` here?
A: 1.45%

Q: And the inhibition [2]?
A: 1.01%

Q: And the inhibition [3]?
A: 0.22%

Q: `COc1ccc(-c2cccc(NC(=O)c3cccc(C#N)c3)c2)cc1CN1CCCN(C)CC1` was tested. Which inhibition [1] did it give?
A: 1.45%

Q: And the inhibition [2]?
A: 1.13%

Q: What about the inhibition [3] of the same molecule?
A: 5.93%

Q: What does the source list for `Cc1cccc(OCC2CCN(c3ncc(C(=O)NC4CC4)cc3Cl)CC2)c1`?
A: inhibition [1]: 0.26%; inhibition [2]: 5.86%; inhibition [3]: 2.26%

Q: Which inhibition [1] does the source give for `CC(=O)N[C@H](C(=O)Nc1cccc(-c2ccc(-c3nc4cccc(C)c4[nH]3)s2)c1)C(C)C` here?
A: 3.65%

Q: And the inhibition [2]?
A: 2.85%

Q: What about the inhibition [3] of the same molecule?
A: 2.08%

Q: Which inhibition [1] does the source give for `COc1cccc(-c2nc(Nc3ccncc3)c3ncn(C)c3n2)c1` here?
A: 3.21%

Q: What about the inhibition [2] of the same molecule?
A: 3.6%

Q: And the inhibition [3]?
A: 2.65%

Q: How did the inhibition [1] turn out when `CN1CCN(CCCN(Cc2cccc(-c3ccc(CNCc4ccc5c(c4)OCO5)cc3)c2)C(=O)Nc2ccccc2)CC1` was run?
A: 1.77%

Q: What about the inhibition [2] of the same molecule?
A: 4.4%

Q: What about the inhibition [3] of the same molecule?
A: 1.33%

Q: For `O=C(/C=C/c1ccc(Cl)c(Cl)c1)NCCCCCN1CCCN(C(=O)Nc2ccc([N+](=O)[O-])cc2)CC1`, which inhibition [1] is on record?
A: 1.18%

Q: And the inhibition [2]?
A: 1.11%

Q: What about the inhibition [3] of the same molecule?
A: 4.07%

Q: Which results are given for `CC(C)NCc1cccc(-c2cccc(NC(=O)c3cccc(C#N)c3)c2)c1`?
A: inhibition [1]: 5.22%; inhibition [2]: 4.93%; inhibition [3]: 5.23%

Q: Which inhibition [1] does the source give for `CNC(=O)c1cc(S(=O)(=O)N2CCN(c3ccccn3)CC2)cs1` here?
A: 0.24%

Q: And the inhibition [2]?
A: 0.78%

Q: What about the inhibition [3] of the same molecule?
A: -2.48%

Q: With `O=C(Nc1ccc2c(c1)CCN2C1CCN(Cc2cccc(F)c2F)C1)c1ccco1` (stereo unspecified) as the molecule, how does the inhibition [1] read?
A: 2.08%

Q: And the inhibition [2]?
A: 1.62%

Q: What about the inhibition [3] of the same molecule?
A: 2.93%

Q: How did the inhibition [1] turn out when `Cc1nc(C(C)Nc2nncc(-c3ccc(Cl)cc3)n2)cs1` (stereo unspecified) was run?
A: 1.13%

Q: What about the inhibition [2] of the same molecule?
A: 0.17%

Q: And the inhibition [3]?
A: 1.17%

Q: Which inhibition [1] does the source give for `COc1ccc2nccc(N3CCC(SCCNCc4cc5c(cn4)OCCO5)C3)c2n1` (stereo unspecified) here?
A: 0.61%

Q: What about the inhibition [2] of the same molecule?
A: 0.85%

Q: What about the inhibition [3] of the same molecule?
A: -2.04%

Q: Which inhibition [1] does the source give for `COCCn1c(Sc2ccc(C#N)c([N+](=O)[O-])c2)nnc1-c1ccc(N(C)C)cc1` here?
A: 13%

Q: And the inhibition [2]?
A: 13.5%

Q: And the inhibition [3]?
A: 11.7%

Q: With `COc1ccc2nccc(N3CCC(CCNCc4cc5c(cn4)OCCO5)CC3)c2n1` as the molecule, how does the inhibition [1] read?
A: -0.34%

Q: What about the inhibition [2] of the same molecule?
A: 0.24%

Q: What about the inhibition [3] of the same molecule?
A: 1.72%

Q: How did the inhibition [1] turn out when `O=C(Cn1c(CCc2cccc(F)c2F)nc(=O)c2ccccc21)N(Cc1ccc(-c2ccc(C(F)(F)F)cc2)cc1)C1CCN(C2CCOCC2)CC1` was run?
A: 1.91%

Q: What about the inhibition [2] of the same molecule?
A: 2.37%

Q: What about the inhibition [3] of the same molecule?
A: 1.17%

Q: What does the source list for `O=C(N[C@@H](Cc1ccccc1)C(=O)NC1CCCCCC1)c1ccc(O)c(-c2cccc(C(F)(F)F)c2)c1`?
A: inhibition [1]: 5.83%; inhibition [2]: 4.69%; inhibition [3]: 0.57%

Q: Which inhibition [1] does the source give for `Oc1ccc(CN2CCC(NCc3cccc4ccccc34)CC2)cc1` here?
A: 12.4%

Q: And the inhibition [2]?
A: 11.6%

Q: What about the inhibition [3] of the same molecule?
A: 9.93%

Q: Which results are given for `O=C(/C=C/c1ccc(Cl)c(Cl)c1)NCCCCCN1CCC(NC(=O)Nc2cccc(F)c2)CC1`?
A: inhibition [1]: 2.32%; inhibition [2]: 1.97%; inhibition [3]: 2.29%

Q: With `COc1ccc(N2CCN(CCCCNC(=O)c3ccc(NC(=O)c4cc(Cl)cc(Cl)c4)cc3)CC2)c(OC)c1` as the molecule, how does the inhibition [1] read?
A: 2.07%

Q: And the inhibition [2]?
A: 3.87%

Q: What about the inhibition [3] of the same molecule?
A: 3.2%

Q: Which results are given for `CCOC(=O)c1ccc(NC(=O)N[C@@H](Cc2ccccc2)C(=O)NC2CCN(Cc3ccc(OCCCN(C)C)cc3)C2)cc1` (stereo partly specified)?
A: inhibition [1]: -0.91%; inhibition [2]: 0.74%; inhibition [3]: 0.98%

Q: How did the inhibition [1] turn out when `COc1ccc2nccc([C@@H](O)CN3CCC(NC(=O)c4cccc(C(=O)c5ccccc5)c4)CC3)c2c1` was run?
A: -1.15%

Q: What about the inhibition [2] of the same molecule?
A: 0.28%

Q: What about the inhibition [3] of the same molecule?
A: 0.47%

Q: Which inhibition [1] does the source give for `Oc1ccc(CCNc2nc(NCCCOc3ccccc3-c3ccncc3)nc(N3CCNCC3)n2)cc1` here?
A: 3.68%

Q: What about the inhibition [2] of the same molecule?
A: 5.15%

Q: And the inhibition [3]?
A: 5.3%

Q: With `c1ccc(CN2CCC(NCc3ccc(-c4cncc5ccccc45)cc3)CC2)cc1` as the molecule, how does the inhibition [1] read?
A: 0.33%

Q: What about the inhibition [2] of the same molecule?
A: -2.18%

Q: What about the inhibition [3] of the same molecule?
A: 3.84%

Q: `CN1CCN(c2nc(NCCc3ccc(O)cc3)nc(NCc3ccccc3-c3ccc(C(F)(F)F)cc3)n2)CC1` was tested. Which inhibition [1] did it give?
A: 1.59%

Q: What about the inhibition [2] of the same molecule?
A: 2.22%

Q: And the inhibition [3]?
A: 3.13%

Q: Which inhibition [1] does the source give for `COc1ccc2[nH]ccc(=NN=Cc3cccc(C)n3)c2c1` here?
A: 18.7%

Q: And the inhibition [2]?
A: 14.9%

Q: What about the inhibition [3] of the same molecule?
A: 11.8%

Q: What does the source list for `COc1cccc(C2CCCN(CCCCNC(=O)c3ccc(NC(=O)c4ccc(Cl)cc4)cc3)C2)c1` (stereo unspecified)?
A: inhibition [1]: 2.97%; inhibition [2]: 4.25%; inhibition [3]: 3.02%

Q: What does the source list for `O=C(NC1CC1)c1cnc(N2CCN(Cc3ccc(Cl)cc3)CC2)c(Cl)c1`?
A: inhibition [1]: 5.43%; inhibition [2]: 1.16%; inhibition [3]: -5.97%

Q: `O=C(Nc1ccc(Cl)c(Cl)c1)Nc1ccccc1N1CCNCC1` was tested. Which inhibition [1] did it give?
A: 0.02%

Q: What about the inhibition [2] of the same molecule?
A: 0.2%

Q: What about the inhibition [3] of the same molecule?
A: 1.04%

Q: What does the source list for `CCOC(=O)N1CCN(CCCNc2c3ccccc3nc3ccccc23)CC1`?
A: inhibition [1]: 6.23%; inhibition [2]: 4.08%; inhibition [3]: 1.91%
